A selection: hits, their analogues and other compounds. The true share with any hit is near 7.7%.
Sm TGR block – blocks Schistosoma mansoni thioredoxin glutathione reductase | actives 3% (n = 360,000) | Q962Y6 | Potency, µM (titrated, usually from 114 µM), hits mostly inhibitors | purified TGR, DTNB reduction, TNB absorbance 405 nm | AID 485364; further: nearly all actives have a fitted effect of over 60% in size
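Kinetic colorimetric format: TGR-catalysed, NADPH-driven DTNB reduction monitored via TNB absorbance. Enzyme dispensed at 20 nM; compound exposure 15 min at room temperature before reaction start.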
FBPA Giardia inh – Giardia lamblia aldolase inhibition | A8B2U2 | purified Giardia FBPA | Potency, µM (top dose mostly 59.6 µM), hits mostly inhibitors | actives 0.71% (n = 290,000); further: nearly all actives have a fitted effect of over 55% in size
Target sequence (A8B2U2 whole entry, looked up): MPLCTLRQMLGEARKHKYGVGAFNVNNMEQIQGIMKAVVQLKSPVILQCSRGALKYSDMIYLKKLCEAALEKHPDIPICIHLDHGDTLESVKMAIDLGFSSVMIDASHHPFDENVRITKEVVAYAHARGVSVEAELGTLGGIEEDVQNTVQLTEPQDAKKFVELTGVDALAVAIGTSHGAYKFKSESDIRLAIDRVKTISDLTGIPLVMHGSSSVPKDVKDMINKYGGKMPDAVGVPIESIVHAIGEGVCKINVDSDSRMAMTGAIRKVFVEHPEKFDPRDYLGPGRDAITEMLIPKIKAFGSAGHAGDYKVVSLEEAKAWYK
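40 nM FBPA preincubated 10 min at RT with compound (up to 57.5 uM final), then substrate plus GAPDH/TPI/NAD/arsenate coupling and diaphorase/resazurin added. Fluorescence read after 20 min at RT, 525/598 nm.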
HCMV antiviral – human cytomegalovirus inhibition; HFF cells, HCMV-luciferase reporter, 72 h; stronger effect = lower value; activity change, negative = inhibition, % at 57.5 µM; actives 4.5% (n = 410,000); AID 1259415; in the data active means activity change below about -60%; inconclusive means no clear call, values can overlap the other calls; inactive means above about -39%
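Cell-based, HFFs, 1000 cells/well, 16 h 37C; cpds in DMSO + HCMV-luc, MOI 1 PFU/cell; 72 h 37C; OneGlo luminescence after 5 min RT; norm. to buffer vs Salinomycin 10uM.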
FMDV antiviral – blocks foot and mouth disease virus; FMDV antiviral cell-based qHTS; Potency, µM (doses to about 57.9 µM), actives largely listed as inhibitors; actives 1.2% (n = 410,000); AID 1159524; calls by dose curve; tested in HEK293T cells; further: read-out not given here; nearly all actives have a fitted effect of over 45% in size
Tb PYK inh – blocks Trypanosoma brucei pyruvate kinase. Q57TT1. TbPYK enzyme, Kinase-Glo Plus ATP luminescence, 45 min. Potency, µM (titrated, usually from 76.8 µM), usual class: inhibitors. actives 0.12% (n = 410,000); further: nearly all actives have a fitted effect of over 50% in size
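Luminescent Kinase-Glo Plus end-point after 45 min room-temperature reaction of T. brucei pyruvate kinase started with 130 uM ADP (final). Buffer TEA 50 mM pH 7.2 with KCl, MgCl2, BSA, Tween-20; titration-based qHTS with fitted concentration-effect curves.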
RE007 growth inh – less growth of the S. pombe RE007 Vpr strain; AID 651644; actives 0.21% (n = 360,000); S. pombe RE007 Vpr strain, BacTiter-Glo ATP luminescence, 24 h; Potency, µM (doses to about 92.2 µM), usual class: inhibitors; active means well fitted falling curve with a large enough effect; inconclusive means small, poorly fitted or top-dose-only effect; inactive means no such curve, though single readings can be large or run the other way; further: nearly all actives have a fitted effect of over 50% in size
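Fission yeast RE007 carrying one integrated HIV-1 vpr copy, seeded at OD 0.01 in PMG+AL medium with 23 nL pinned compound. Grown 24 h at 30 degrees; viability read by BacTiter-Glo luminescence after 5 min.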
Numbers stand for hits; [ ] = another dose, or the depositor's remark. Unless noted, the call rests on the fitted dose curve; in most records, active means well fitted curve in the direction sought with a large enough effect; inconclusive means small, poorly fitted or top-dose-only effect, or another doubt; inactive means no such curve, though single readings can be large; an effect the other way counts as inactive or inconclusive.

`Cc1ccc(N2C(N)=C(C#N)C(c3ccsc3)C3=C2CC(C)(C)CC3=O)cc1` (stereo unspecified) gave Sm TGR block inactive, FBPA Giardia inh inactive, HCMV antiviral -100.7, FMDV antiviral inactive, Tb PYK inh inactive and RE007 growth inh inactive.
Screening O=C1C2C3C=CC(CC3)C2C(=O)N1c1ccccc1[N+](=O)[O-] (stereo unspecified) returned Sm TGR block 17.8µM, FBPA Giardia inh inactive, HCMV antiviral inactive, FMDV antiviral inactive, Tb PYK inh inactive and RE007 growth inh inactive.
Screening Cc1noc(C)c1COc1ccccc1C(=O)N1CCN(S(=O)(=O)c2ccccc2C(F)(F)F)CC1 returned Sm TGR block inactive, HCMV antiviral inactive, FMDV antiviral inactive, Tb PYK inh inactive and RE007 growth inh inactive.
`CC(C)(Oc1ccc(Cl)cc1)C(=O)NCc1ccco1` gave Sm TGR block 7.1µM, FBPA Giardia inh inactive, HCMV antiviral inactive, FMDV antiviral inactive, Tb PYK inh inactive and RE007 growth inh inactive.
C=CCn1c(C)cc(-c2csc(NCC)n2)c1C was read as Sm TGR block inactive, FBPA Giardia inh inconclusive, HCMV antiviral -63, FMDV antiviral inactive, Tb PYK inh inactive and RE007 growth inh inactive.
COc1ccc(Cl)cc1N1CC(c2nc3ccccc3[nH]2)CC1=O (stereo unspecified) was read as Sm TGR block inactive, FBPA Giardia inh inactive, HCMV antiviral -99, FMDV antiviral inactive, Tb PYK inh inactive and RE007 growth inh inactive.
Screening O=C(Oc1ccccc1C(=O)Nc1ccccc1)c1ccccc1Br returned Sm TGR block inactive, FBPA Giardia inh inactive, HCMV antiviral -66, FMDV antiviral inactive, Tb PYK inh inactive and RE007 growth inh inactive.
Screening N#Cc1ccccc1Cn1cc(C(=O)c2cccs2)c2ccccc21 returned Sm TGR block inactive, FBPA Giardia inh inactive, HCMV antiviral -81, FMDV antiviral inactive, Tb PYK inh inactive and RE007 growth inh inactive.
C#CCOCCOCCOCCNc1nc(N2CCN(C(=O)CCCCCCCCCCNC(=O)[C@H](CCCCN)n3cc(CCCC(=O)O)nn3)CC2)nc(N2CCN(C(=O)CCCCCCCCCCNC(=O)[C@H](CCCCN)n3cc(CCCC(=O)O)nn3)CC2)n1 was read as Sm TGR block inconclusive, FMDV antiviral inactive, Tb PYK inh inactive and RE007 growth inh inactive.
Cc1ccc(NC(=O)CNc2ccc(Cl)c(Cl)c2)cc1S(=O)(=O)N(C)C was read as Sm TGR block inactive, FBPA Giardia inh inactive, HCMV antiviral -72, FMDV antiviral inconclusive, Tb PYK inh inactive and RE007 growth inh inactive.
`CC1(C)CC(=O)C(N=Nc2ccc(Br)cc2)=C(O)C1` gave Sm TGR block inactive, FBPA Giardia inh inactive, HCMV antiviral -60.3, FMDV antiviral inactive, Tb PYK inh inactive and RE007 growth inh inactive.
O=C(NNC(=O)c1ccccc1OCc1ccccc1)c1ccccc1O was read as Sm TGR block inactive, HCMV antiviral -88.4, FMDV antiviral inactive, Tb PYK inh inactive and RE007 growth inh inactive.
CC(C)N(c1cc(=O)nc2ccccn12)C(C)C was read as HCMV antiviral inactive.
CCOC(=O)c1ccc(NC(=O)C2CCN(C(=O)N3CC(C)Oc4ccc(C)cc43)CC2)cc1 (stereo unspecified) was read as Sm TGR block inactive, HCMV antiviral inactive, FMDV antiviral inactive and Tb PYK inh inactive.
`Cc1ccc(NC(=S)Nc2cccnc2)c(S(=O)(=O)N2CCCCC2)c1` gave Sm TGR block 14µM, FBPA Giardia inh inactive, HCMV antiviral -75, FMDV antiviral inactive, Tb PYK inh inactive and RE007 growth inh inactive.
CC1(C)Oc2ccc3ccc(=O)oc3c2-c2cn[nH]c21 was read as Sm TGR block inactive, FBPA Giardia inh inactive, HCMV antiviral -81, FMDV antiviral inactive, Tb PYK inh inactive and RE007 growth inh inactive.
CCOC(=O)N1CCN(C(=O)COC(=O)c2cc(Cl)cc(Cl)c2)CC1 was read as HCMV antiviral inactive, FMDV antiviral inactive, Tb PYK inh inactive and RE007 growth inh inactive.
`N=c1ccn(CC(=O)c2ccc(-c3ccccc3)cc2)cc1` gave Sm TGR block inactive, FBPA Giardia inh inactive, HCMV antiviral -76.2, FMDV antiviral inconclusive, Tb PYK inh inactive and RE007 growth inh inconclusive.
Screening COc1ccccc1N=Cc1nc(-c2ccccc2)oc1OC(C)=O returned Sm TGR block inconclusive, FBPA Giardia inh inactive, HCMV antiviral inactive, FMDV antiviral inactive, Tb PYK inh inactive and RE007 growth inh inactive.
For Cc1oc2c(C)c3oc(=O)c(CCC(=O)N4CCCCC4)c(C)c3cc2c1C the results were Sm TGR block inactive, HCMV antiviral inconclusive, FMDV antiviral inactive and Tb PYK inh inactive.
Screening Cc1ccc(-n2c(=O)[nH]c3c(C(N)=O)nc(CC(C)C)nc32)cc1 returned Sm TGR block inactive, FBPA Giardia inh inactive, HCMV antiviral inactive, FMDV antiviral inactive, Tb PYK inh inactive and RE007 growth inh inactive.
For O=C(Nc1ccc(Cc2ccncc2)cc1)c1ccc(S(=O)(=O)N2CCOCC2)cc1 the results were Sm TGR block inactive, FBPA Giardia inh inactive, HCMV antiviral -73, FMDV antiviral 18µM, Tb PYK inh inactive and RE007 growth inh inactive.
CCC(=O)NC(c1cccs1)c1ccc2cccnc2c1O (stereo unspecified) was read as Sm TGR block inactive, FBPA Giardia inh inactive, HCMV antiviral -100.8, FMDV antiviral inactive, Tb PYK inh inactive and RE007 growth inh inconclusive.
O=C1NC(=S)N(C2CC2)C(=O)/C1=C/c1ccc2c(c1)CCN2CCCCl was read as Sm TGR block inconclusive, FBPA Giardia inh inconclusive, HCMV antiviral inactive, FMDV antiviral inactive, Tb PYK inh inconclusive and RE007 growth inh inactive.
For Cc1ccc(C)c(-n2nnnc2Sc2nnnn2-c2ccccc2)c1 the results were Sm TGR block inactive[11.4 µM], FBPA Giardia inh inactive, HCMV antiviral -97, FMDV antiviral 16µM, Tb PYK inh inactive and RE007 growth inh inactive.
For COc1ccccc1NC(=O)c1c(NCc2ccc(OC)c(OC)c2OC)sc2c1CCC2 the results were Sm TGR block inactive, HCMV antiviral inactive, FMDV antiviral inactive and Tb PYK inh inactive.
`CC(=O)O[C@H]1C[C@@H](n2cnc3c(Cl)ncnc32)[C@@H]2OC(C)(C)O[C@@H]21` gave HCMV antiviral inactive.
Screening CC(=O)N1CCc2cc(C(=O)CN3CCN(C(=O)c4ccco4)CC3)ccc21 returned Sm TGR block 14.1µM, FBPA Giardia inh inactive, FMDV antiviral inactive, Tb PYK inh inactive and RE007 growth inh inactive.
`O=c1c2sc3ccccc3c2n(Cc2cccc(Cl)c2)c(=O)n1Cc1ccccc1` gave Sm TGR block inactive, HCMV antiviral inconclusive, FMDV antiviral inactive and Tb PYK inh inactive.
For Cc1csc2ncc(C(=O)NCc3ccco3)c(=O)n12 the results were Sm TGR block 45µM, FBPA Giardia inh inactive, HCMV antiviral inactive, FMDV antiviral inactive, Tb PYK inh inactive and RE007 growth inh inactive.
O=C(O)c1ccc(N/N=C/C2=C(N3CCOCC3)C(=C\c3ccccc3)/CC2)cc1 was read as Sm TGR block 18µM, FBPA Giardia inh inactive, HCMV antiviral inactive, FMDV antiviral inactive, Tb PYK inh inactive and RE007 growth inh inconclusive.
